Compounds with a hit are over-represented: about 3.4% of the library has one in this group of screens.
PP5 primary – PP5 phosphatase inhibitors, primary screen, biochemical, fluorescence; purified PP5c, OMFP substrate fluorescence; Serine/threonine-protein phosphatase 5 (Homo sapiens), P53041; AID 1987, 2009; 0.18% of 320,000 active; inhibition, % at 6.7 µM;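 active = inhibition above the campaign's mean inhibition across all tested compounds plus 3 SD, cut at about 9.5% in these data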;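 also: 0% = DMSO only and 100% = 100 µM cantharidin control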
Target sequence (P53041 whole entry, looked up): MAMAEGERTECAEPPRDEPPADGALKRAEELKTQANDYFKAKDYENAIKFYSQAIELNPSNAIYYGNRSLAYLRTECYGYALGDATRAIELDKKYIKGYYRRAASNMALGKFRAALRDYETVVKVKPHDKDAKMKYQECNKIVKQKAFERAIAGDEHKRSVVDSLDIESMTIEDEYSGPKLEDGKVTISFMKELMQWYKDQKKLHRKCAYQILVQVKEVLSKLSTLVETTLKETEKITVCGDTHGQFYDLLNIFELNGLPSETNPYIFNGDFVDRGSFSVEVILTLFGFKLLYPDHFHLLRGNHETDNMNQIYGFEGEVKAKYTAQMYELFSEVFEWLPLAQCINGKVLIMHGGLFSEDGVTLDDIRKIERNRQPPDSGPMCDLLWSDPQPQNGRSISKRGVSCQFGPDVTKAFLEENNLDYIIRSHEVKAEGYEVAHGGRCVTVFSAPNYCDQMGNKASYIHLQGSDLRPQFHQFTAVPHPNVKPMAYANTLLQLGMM
PP1 inh – PP1-alpha phosphatase inhibitors, primary screen, counter-screen for PP5 inhibitor project, biochemical, fluorescence, OMFP substrate, single point; purified PP1alpha; 0.9% of 320,000 active; inhibition, % at 6.7 µM; AID 2235, 2010; Serine/threonine-protein phosphatase PP1-alpha catalytic subunit (Homo sapiens), P62136;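 active = inhibition above the mean inhibition of all tested compounds plus 3 SD, computed separately for each screening campaign, cut at about 15% in these data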
PAFAH1B2 inh – PAFAH1B2 enzyme inhibitors, primary screen, biochemical, fluorescence polarization, human | Platelet-activating factor acetylhydrolase IB subunit alpha2 (Homo sapiens), P68402 | recombinant PAFAH1B2, FP-rhodamine activity probe | inhibition, % at 3.39 µM | 1.2% of 340,000 active;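 active = inhibition above the mean of all tested compounds plus 3 SD, cut at about 24% in these data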;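 also: 0% = enzyme with DMSO and 100% = wells lacking PAFAH1B2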
pPAFAH inh – pPAFAH enzyme inhibitors, primary screen, biochemical, fluorescence polarization, human. 1.5% of 330,000 active. Platelet-activating factor acetylhydrolase (Homo sapiens), Q13093. inhibition, % at 3.39 µM. AID 463082, 2010. recombinant pPAFAH, FP-rhodamine probe fluorescence polarization;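 active = inhibition above the mean inhibition across the screen plus 3 SD, cut at about 25% in these data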;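 also: inhibitors block binding of the rhodamine activity-based probe so polarization drops; 0% = enzyme with DMSO and 100% = wells lacking pPAFAH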
PAFAH1B3 FP inh – PAFAH1B3 enzyme inhibitors, primary screen, biochemical, fluorescence polarization, human; Platelet-activating factor acetylhydrolase IB subunit alpha1 (Homo sapiens), Q15102; recombinant PAFAH1B3, FP-rhodamine probe; inhibition, % at 3.39 µM; 0.28% of 340,000 active; AID 492972, 2010;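 active = inhibition above the screen-wide average of all tested compounds plus 3 SD, cut at about 25% in these data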;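 also: 0% = enzyme with DMSO only and 100% = wells lacking PAFAH1B3 protein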
PAFAH2 FP inh – PAFAH2 enzyme inhibitors, primary screen, biochemical, fluorescence polarization, human. 0.99% of 340,000 active. recombinant PAFAH2, FP-rhodamine activity probe. inhibition, % at 3.39 µM. AID 492956, 2010;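 active = inhibition above the mean over all tested compounds plus 3 SD, cut at about 30% in these data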;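 also: inhibitors block probe labeling of enzyme so polarization drops; 0% = enzyme with DMSO and 100% = wells lacking PAFAH2 protein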
PAFAH1B3 conf FP – PAFAH1B3 enzyme inhibitors, confirmation, biochemical, fluorescence polarization, human. AID 493032, 2011. shares compounds with PAFAH1B3 FP inh. 30% of 390 active. inhibition, % at 3.39 µM. recombinant PAFAH1B3, FP-Rh activity-based probe;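 active = average inhibition over triplicate runs above the hit cutoff set in the earlier primary screen, cut at about 25% in these data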;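 also: 0% = enzyme with DMSO and 100% = wells lacking PAFAH1B3 protein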
Starred values were filed as active, the others as inactive; x = no result given.

SMILES	PP5 primary	PP1 inh	PAFAH1B2 inh	pPAFAH inh	PAFAH1B3 FP inh	PAFAH2 FP inh	PAFAH1B3 conf FP
CN(C)CCCCCCCCCCC(=O)/C=N/O	0	-1	12	6	27*	8	22
COc1ccccc1NC1=C(N2CCCCC2)C(=O)c2ccccc2C1=O	7	1	7	-7	42*	13	21
Cc1cc(C(=O)OCn2nnc3ccccc3c2=O)c(C)n1-c1ccccc1	3	2	-2	8	8	9	x
Cc1ccc(NC2=C(N3CCCCC3)C(=O)c3ccccc3C2=O)cc1	9	5	12	-1	41*	29	17
CNC1=C(N(C(C)=O)c2ccc(Br)cc2)C(=O)c2ccccc2C1=O	4	4	-2	-3	38*	-2	17
O=C(COC(=O)c1ccc([N+](=O)[O-])s1)NC(c1ccccc1)c1ccccc1	1	5	8	13	42*	16	16
COC(=O)C(C(=O)Nc1cc(C)on1)C1CCCCCC1 (stereo not drawn)	4	-2	3	1	6	-3	x
O=c1[nH]c(SCc2ccccc2Cl)nc2c1CCC2	2	-2	8	15	4	14	x
Oc1cc2c(cc1C(c1ccc(Cl)c(Cl)c1)N1CCCC1)OCO2 (stereo not drawn)	x	x	4	x	4	9	x
O=C(c1cc(-c2ccc(F)cc2)on1)N1CCOCC1	0	-3	-9	2	13	7	x

From PubChem BioAssay
